Our source for the max response, Potency and activity change % (negative = inhibition) values is PubChem BioAssay (NCATS).

Several values for one entry are separate records, joined by “and”; a condition that tells them apart may be missing. Equal values may be shown once. Inconclusive results are not listed. Activity calls are given as the source filed them.
On the % scale 0 is the no-effect control and ±100 the full control effect.

Chain of Thyroid hormone receptor beta (Homo sapiens) (P10828 whole entry, looked up): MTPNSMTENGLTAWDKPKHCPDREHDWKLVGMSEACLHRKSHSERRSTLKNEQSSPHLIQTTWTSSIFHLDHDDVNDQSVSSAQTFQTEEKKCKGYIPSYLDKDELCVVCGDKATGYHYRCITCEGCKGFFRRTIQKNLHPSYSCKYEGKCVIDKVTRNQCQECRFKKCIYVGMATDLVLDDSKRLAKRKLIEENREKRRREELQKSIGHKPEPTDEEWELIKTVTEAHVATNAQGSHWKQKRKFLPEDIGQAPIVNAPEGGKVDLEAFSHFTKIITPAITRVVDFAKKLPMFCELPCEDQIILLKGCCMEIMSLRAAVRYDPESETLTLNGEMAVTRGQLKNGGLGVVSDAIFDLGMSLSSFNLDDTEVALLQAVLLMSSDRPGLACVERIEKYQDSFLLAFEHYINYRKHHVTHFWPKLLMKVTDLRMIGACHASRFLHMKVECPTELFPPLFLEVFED

Test system in the first experiment: not listed separately
Briefly: qHTS assay for small molecule antagonists of retinoid X receptor alpha signaling (AID 588546; active means well fitted inhibition curve with a large enough effect in the signal ratio, with a control signal flat, not every such curve was filed as active; the % refers to the signal ratio; further: potency means the concentration at half of the fitted maximal effect;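 on max response: cells stimulated with 9-cis-retinoic acid as agonist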). The note with it: HEK293T RXRa-UAS-bla, beta-lactamase ratio, antagonist mode; measured here: W530 green channel, cytotoxicity proxy. The gist of the method: (§1)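 Beta-lactamase reporter inhibition, read as CCF4 fluorescence ratio (ex 405, em 460/530 nm) after 2 h at RT. HEK293T UAS-bla cells, 2500/well, were stimulated with 9-cis-RA at 500 or 100 nM final alongside test compound for 18 h at 37 C.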
With `Clc1ccc([C@]2(Cn3cncn3)C[C@H](Br)CO2)c(Cl)c1`, the max response was -15.4% and -0.171%.

Regarding `CCCCC(CC)COC(=O)Cl` (stereo unspecified), the max response is -5.58%.

With `CC1CCCCC1NC(=O)Nc1ccccc1` (stereo unspecified), the max response is -4.7%.

Regarding `CCOP(=S)(OCC)SCC(=O)NC(C)C`, the max response is -8.13%.

Take `CCOc1nc(NC)nc(NC(=O)NS(=O)(=O)c2ccccc2C(=O)OC)n1`: the max response was -10.6%.

As for `C/C(=N\NC(=O)Nc1cc(F)cc(F)c1)c1ncccc1C(=O)O`, the max response was -5.57% and -1.16%.

With `C=CCC1=C(C)[C@@H](OC(=O)[C@@H]2[C@@H](C=C(C)C)C2(C)C)CC1=O`, the max response was -5.3%.

Take `C=CC(=O)OCCCCCC(C)C`: the max response is -15.4%.

As to `CCC(C)n1c(=O)[nH]c(C)c(Br)c1=O` (stereo unspecified), the max response was -12.2%.

As for `COP(=S)(OC)Oc1ccc([N+](=O)[O-])c(C)c1`, the max response was -7.02%.

In the case of `CCN(CC)C(=O)C(C)Oc1cccc2ccccc12` (stereo unspecified), the max response was -20.3%.

On to `CCCCC(CC)C(=O)Cl` (stereo unspecified), for which the max response was -9.74%.

Take `CC(Oc1cc(Cl)c(Cl)cc1Cl)C(=O)O` (stereo unspecified): the max response is -19.8%.

As to `Cc1c(F)c(F)c(COC(=O)C2C(/C=C(\Cl)C(F)(F)F)C2(C)C)c(F)c1F` (stereo unspecified), the max response is -8.23%.

For `Nc1ccc([N+](=O)[O-])cc1Cl`, the max response is -11.1%.

For `CNC(=O)Oc1ccc(N(C)C)c(C)c1`, the max response is -12.9%.

The target in a further experiment is Retinoic acid receptor RXR-alpha (Homo sapiens) (UniProt P19793). Described as above. Particulars: HEK293T RXRa-UAS-bla, beta-lactamase ratio, antagonist mode. The method, boiled down: as §1
Chain of Retinoic acid receptor RXR-alpha (Homo sapiens) (P19793 whole entry, looked up): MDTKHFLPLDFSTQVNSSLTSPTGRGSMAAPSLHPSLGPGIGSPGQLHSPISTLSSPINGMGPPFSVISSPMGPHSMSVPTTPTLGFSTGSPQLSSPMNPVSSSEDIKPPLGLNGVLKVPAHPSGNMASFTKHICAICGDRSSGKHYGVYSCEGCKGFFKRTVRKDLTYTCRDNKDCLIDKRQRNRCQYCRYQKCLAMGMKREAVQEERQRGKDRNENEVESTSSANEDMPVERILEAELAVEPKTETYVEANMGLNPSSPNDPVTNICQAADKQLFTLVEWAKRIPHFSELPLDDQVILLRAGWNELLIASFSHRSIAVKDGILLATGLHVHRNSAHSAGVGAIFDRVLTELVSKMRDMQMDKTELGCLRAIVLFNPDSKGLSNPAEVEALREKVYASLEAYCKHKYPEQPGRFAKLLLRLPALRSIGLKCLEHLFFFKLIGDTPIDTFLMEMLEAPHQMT
In the case of `O=S(=O)(c1ccc(O)cc1)c1ccc(O)cc1`, the max response is 15.4% (inactive).

For `COc1ccc(O)c(C(C)(C)C)c1`, the max response is 7.69% (inactive).

On to `CCOc1ccc(C(C)(C)COCc2cccc(Oc3ccccc3)c2)cc1`, for which the max response was -7.6% (inactive).

Regarding `O=c1[nH]c2ccccc2c(=O)o1`, the max response was -21.4% (inactive).

With `COc1ccc(C(O)(c2cncnc2)C2CC2)cc1` (stereo unspecified), the max response is 1.16% (inactive).

With `CN(C)c1nc(=O)n(C2CCCCC2)c(=O)n1C`, the max response is -11.2% (inactive).

As for `C=CC1(C)OC(=O)N(c2cc(Cl)cc(Cl)c2)C1=O` (stereo unspecified), the max response is -13.3% (inactive).

On to `COC(=O)c1ccccc1CS(=O)(=O)NC(=O)Nc1nc(OC)cc(OC)n1`, for which the max response is -11% (inactive).

Regarding `CCC[CH2][Sn]([CH2]CCC)([O]C(C)=O)[O]C(C)=O`, the Potency was 22.4 µM (active).

Take `O=P(O)(O)CCCl`: the max response was 5.61% (inactive).

As to `CCCCN(CC)C(=O)SCCC`, the max response was 3.02% (inactive).

For `CCOP(=O)(NC(C)C)Oc1ccc(S(C)=O)c(C)c1` (stereo unspecified), the max response was 0.125% (inactive).

Regarding `COP(=S)(OC)Oc1nc(Cl)c(Cl)cc1Cl`, the max response is 15.1% (inactive).

In the case of `CCOP(=O)(O)C(N)=O`, the max response was -9.79% (inactive).

As for `COC(=O)c1ccccc1S(=O)(=O)NC(=O)N(C)c1nc(C)nc(OC)n1`, the max response was -3.24% (inactive).

In the case of `Clc1ccc(C(Cl)(Cl)Cl)cc1`, the max response was -3.2% (inactive).

Consider `CCOC1Oc2ccc(OS(C)(=O)=O)cc2C1(C)C` (stereo unspecified), for which the max response was -7.44% (inactive).

Take `COCc1cnc(C2=NC(C)(C(C)C)C(=O)N2)c(C(=O)O)c1` (stereo unspecified): the max response is 6.51% (inactive).

Take `Clc1ccc([C@]2(Cn3cncn3)C[C@H](Br)CO2)c(Cl)c1`: the max response was -14.1% (inactive) and -9.34% (inactive).

On to `CCCCC(CC)COC(=O)Cl` (stereo unspecified), for which the max response was -2.38% (inactive).

Take `CC1CCCCC1NC(=O)Nc1ccccc1` (stereo unspecified): the max response is -9.04% (inactive).

Turning to `CCOP(=S)(OCC)SCC(=O)NC(C)C`, the max response was -1.4% (inactive).

Regarding `CCOc1nc(NC)nc(NC(=O)NS(=O)(=O)c2ccccc2C(=O)OC)n1`, the max response was 20.8% (inactive).

Consider `C/C(=N\NC(=O)Nc1cc(F)cc(F)c1)c1ncccc1C(=O)O`, for which the max response was -18.2% (inactive) and 0.0153% (inactive).

On to `C=CCC1=C(C)[C@@H](OC(=O)[C@@H]2[C@@H](C=C(C)C)C2(C)C)CC1=O`, for which the max response is -11.9% (inactive).

Consider `CCC(C)n1c(=O)[nH]c(C)c(Br)c1=O` (stereo unspecified), for which the max response was 5.41% (inactive).

In the case of `COP(=S)(OC)Oc1ccc([N+](=O)[O-])c(C)c1`, the max response was -30.1% (inactive).

`CCN(CC)C(=O)C(C)Oc1cccc2ccccc12` (stereo unspecified): the max response was -6.13% (inactive).

Regarding `CCCCC(CC)C(=O)Cl` (stereo unspecified), the max response was 2.12% (inactive).

As for `CC(Oc1cc(Cl)c(Cl)cc1Cl)C(=O)O` (stereo unspecified), the max response was 1.54% (inactive).

Consider `Cc1c(F)c(F)c(COC(=O)C2C(/C=C(\Cl)C(F)(F)F)C2(C)C)c(F)c1F` (stereo unspecified), for which the max response is 12% (inactive).

For `Nc1ccc([N+](=O)[O-])cc1Cl`, the max response was -1.45% (inactive).

`CNC(=O)Oc1ccc(N(C)C)c(C)c1`: the max response was 7.08% (inactive).

Another experiment concerns the target Thyroid hormone receptor beta (Homo sapiens) (UniProt P10828). Nature of the experiment: qHTS assay for small molecule antagonists of thyroid hormone receptor beta signaling (AID 588547; active means well fitted inhibition curve with a large enough effect in the signal ratio, with a control signal flat, not every such curve was filed as active; the % refers to the signal ratio;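 further: cells stimulated with 0.4 nM T3 agonist during compound exposure; series mostly up to about 77 µM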). Particulars: TR-UAS-bla HEK293, beta-lactamase ratio, antagonist mode, 18 h. The gist of the method: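 TR-UAS-bla GripTite HEK293 cells in 2% charcoal/dextran FBS medium; compounds 0.59 nM to 92 uM with T3 at 0.4nM final, 18 h at 37 C. Beta-lactamase read by CCF4 fluorescence (460/530 nm); Hill fits gave IC50 and efficacy.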
In the case of `O=S(=O)(c1ccc(O)cc1)c1ccc(O)cc1`, the activity change % (negative = inhibition) was 5% (inactive).

On to `O=[N+]([O-])c1ccc(Oc2ccc(C(F)(F)F)cc2[N+](=O)[O-])cc1`, for which the activity change % (negative = inhibition) is 5.9% (inactive).

For `Cc1ccccc1C(=O)Nc1cccc(OC(C)C)c1`, the activity change % (negative = inhibition) was 5.62% (inactive).

With `CN(C)P(=O)(N(C)C)N(C)C`, the activity change % (negative = inhibition) is -0.373% (inactive).

On to `CCOc1ccc(C(C)(C)COCc2cccc(Oc3ccccc3)c2)cc1`, for which the activity change % (negative = inhibition) is 2.33% (inactive).

As for `O=c1[nH]c2ccccc2c(=O)o1`, the activity change % (negative = inhibition) was -10.7% (inactive).

As to `COc1ccc(C(O)(c2cncnc2)C2CC2)cc1` (stereo unspecified), the activity change % (negative = inhibition) is -4.75% (inactive).

For the compound `CN(C)c1nc(=O)n(C2CCCCC2)c(=O)n1C`, the activity change % (negative = inhibition) was -5.49% (inactive).

Take `COC(=O)c1ccccc1CS(=O)(=O)NC(=O)Nc1nc(OC)cc(OC)n1`: the activity change % (negative = inhibition) is 15.6% (inactive).

Regarding `CCC[CH2][Sn]([CH2]CCC)([O]C(C)=O)[O]C(C)=O`, the activity change % (negative = inhibition) was -21.2% (inactive).

On to `O=P(O)(O)CCCl`, for which the activity change % (negative = inhibition) is 22.1% (inactive) and 18.2% (inactive).

Take `CCCCN(CC)C(=O)SCCC`: the activity change % (negative = inhibition) was 1.78% (inactive).

Regarding `CCOP(=O)(NC(C)C)Oc1ccc(S(C)=O)c(C)c1` (stereo unspecified), the activity change % (negative = inhibition) is 7.26% (inactive).

Take `CCOP(=O)(O)C(N)=O`: the activity change % (negative = inhibition) was -0.728% (inactive).

Regarding `COC(=O)c1ccccc1S(=O)(=O)NC(=O)N(C)c1nc(C)nc(OC)n1`, the activity change % (negative = inhibition) was 9.61% (inactive).

For the compound `Clc1ccc(C(Cl)(Cl)Cl)cc1`, the activity change % (negative = inhibition) is -0.364% (inactive).

As to `COCc1cnc(C2=NC(C)(C(C)C)C(=O)N2)c(C(=O)O)c1` (stereo unspecified), the activity change % (negative = inhibition) was -1.58% (inactive).

For the compound `Clc1ccc([C@]2(Cn3cncn3)C[C@H](Br)CO2)c(Cl)c1`, the activity change % (negative = inhibition) is 0.44% (inactive).

Regarding `CCNc1nc(NC(C)(C)C)nc(SC)n1`, the activity change % (negative = inhibition) is 6.54% (inactive).

Turning to `CCCCC(CC)COC(=O)Cl` (stereo unspecified), the activity change % (negative = inhibition) was -1.19% (inactive).

On to `C/C(=N\NC(=O)Nc1cc(F)cc(F)c1)c1ncccc1C(=O)O`, for which the activity change % (negative = inhibition) is -6.39% (inactive).

Regarding `COP(=S)(OC)Oc1ccc([N+](=O)[O-])c(C)c1`, the activity change % (negative = inhibition) was 7.88% (inactive).

In the case of `CCN(CC)C(=O)C(C)Oc1cccc2ccccc12` (stereo unspecified), the activity change % (negative = inhibition) is -8.01% (inactive).

`CCCCC(CC)C(=O)Cl` (stereo unspecified): the activity change % (negative = inhibition) is 0.279% (inactive).

Regarding `Cc1c(F)c(F)c(COC(=O)C2C(/C=C(\Cl)C(F)(F)F)C2(C)C)c(F)c1F` (stereo unspecified), the activity change % (negative = inhibition) was 16.3% (inactive).

As to `Nc1ccc([N+](=O)[O-])cc1Cl`, the activity change % (negative = inhibition) is -8.47% (inactive).

For `CNC(=O)Oc1ccc(N(C)C)c(C)c1`, the activity change % (negative = inhibition) was -0.485% (inactive).
